# From PubChem BioAssay
# This is a sample that favours compounds with a hit; in the whole collection about 5.1% have one here.
# Pol III holo inh – DNA polymerase III holoenzyme inhibition. reconstituted DNA polymerase III holoenzyme replication, biochemical. Potency, µM (series often up to 57.1 µM), for the others: at the highest dose activity change, negative = inhibition. 71,000 tested, 0.25% active; further: on the % scale 0 is the no-effect control and ±100 the full control effect
#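 Reconstituted *E. coli* holoenzyme (0.35 nM Pol III, 1 nM beta, 154 nM SSB, 2 nM primase) was preincubated with compound for 15 min at RT. Synthesis on 1.4 nM ssM13Gori ran 35 min, then was stopped with PicoGreen/EDTA and read as dsDNA fluorescence.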
# Hsp90 Hop PPI – changes Hsp90-Hop TPR2A binding signal, up or down; AlphaScreen TPR2A-His6 binding biotin-Hsp90 C-terminal peptide; Potency, µM (series often up to 57 µM), for the others: at the top dose activity change, negative = inhibition; 71,000 tested, 0.44% active; active means well fitted curve in either direction with a large enough effect; inconclusive means small, poorly fitted or top-dose-only effect, or another doubt; further: on the % scale 0 is the no-effect control and ±100 the full control effect
# Tau filament bind – tau filament binding | recombinant tau filaments, thioflavin S fluorescence, 15 h; filaments grown with octadecylsulfate alongside compound | P10636 | Potency, µM (highest dose often 57.1 µM), inactives show top-dose activity change, negative = inhibition | 71,000 tested, 2% active | AID 596;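 further: on the % scale 0 is the no-effect control and ±100 the full control effect; actives lower thioflavin S fluorescence by blocking filaments or displacing dye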
# Target sequence (P10636 whole entry, looked up): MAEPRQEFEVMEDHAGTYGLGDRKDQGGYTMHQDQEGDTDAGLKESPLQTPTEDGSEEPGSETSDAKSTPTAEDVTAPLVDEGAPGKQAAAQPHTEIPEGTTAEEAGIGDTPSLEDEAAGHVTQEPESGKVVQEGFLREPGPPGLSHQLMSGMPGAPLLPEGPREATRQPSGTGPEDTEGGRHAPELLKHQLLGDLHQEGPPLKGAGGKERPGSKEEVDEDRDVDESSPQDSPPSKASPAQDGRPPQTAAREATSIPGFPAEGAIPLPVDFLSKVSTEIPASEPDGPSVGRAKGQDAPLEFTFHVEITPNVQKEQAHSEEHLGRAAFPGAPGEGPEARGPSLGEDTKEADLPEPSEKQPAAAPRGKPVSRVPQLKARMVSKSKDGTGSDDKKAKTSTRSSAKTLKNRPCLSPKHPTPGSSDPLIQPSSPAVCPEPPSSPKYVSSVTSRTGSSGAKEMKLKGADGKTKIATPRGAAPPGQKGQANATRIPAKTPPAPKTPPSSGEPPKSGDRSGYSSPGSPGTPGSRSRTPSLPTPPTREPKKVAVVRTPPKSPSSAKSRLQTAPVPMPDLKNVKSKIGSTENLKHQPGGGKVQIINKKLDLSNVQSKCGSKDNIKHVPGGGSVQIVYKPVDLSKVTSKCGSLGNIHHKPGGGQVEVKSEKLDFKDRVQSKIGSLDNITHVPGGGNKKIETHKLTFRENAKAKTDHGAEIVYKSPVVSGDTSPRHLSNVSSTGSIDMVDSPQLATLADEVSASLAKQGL
#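 His-tagged recombinant human tau (exons 2, 3, 10; 1 uM final) fibrillized with 30 uM sodium octadecylsulfate, 15 h at 37 C, in pH 7.4 HEPES buffer with 10 uM thioflavine S and 5 mM DTT. Reduced ThS fluorescence (450/510 nm) marks activity.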
# TSHR ag – activates the human thyroid stimulating hormone receptor; Potency, µM (series often up to 57.1 µM), inactives show at the highest dose activation, hits mostly activators; 73,000 tested, 0.48% active; HEK293-CNG-TSHR cells (CNG channel as cAMP sensor), membrane potential dye, cAMP; P16473; AID 926; active means well fitted activation curve with a large enough effect in the main read-out, with a control signal flat, not every such curve was filed as active; inconclusive means small, poorly fitted or top-dose-only effect, or a change in a side signal; inactive means no such curve, though single readings can be large or run the other way; % of control where 0% means no effect;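 further: the control signal comes from parental cells without the receptor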
#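 HEK 293 cells stably expressing TSHR and a modified CNG channel, with CNG-only parental cells as counterscreen, were preloaded 60 min at room temperature with membrane potential dye containing 100 uM RO 20-1724. Compound exposure was 30 min, and depolarization was read as fluorescence at 590 nm.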
# HEK293 cAMP ctrl – raises cAMP in parental HEK293 cells, TSHR agonist counter-screen; parental HEK293 CNG cAMP sensor, membrane potential fluorescence; 73,000 tested, 2.5% active; Potency, µM (highest dose often 57.1 µM), for the others: top-dose activation, hits mostly activators; further: % of control where 0% means no effect; nearly all actives have a fitted effect of over 55% in size
#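 Parental HEK 293 cells stably expressing a cAMP-gated CNG channel were loaded with membrane potential dye containing 100 uM RO 20-1724 for 60 min. Compound added for 30 min; depolarization read as fluorescence intensity at 590 nm.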
# The depositor's hits bear a star; i = inactive; ? = inconclusive; . = no result given; [ ] = dose if it differs, or a comment. Unless noted, the call rests on the fitted dose curve; in most records, active means well fitted curve in the direction sought with a large enough effect; inconclusive means small, poorly fitted or top-dose-only effect, or another doubt; inactive means no such curve, though single readings can be large; an effect the other way counts as inactive or inconclusive. Potency means the concentration at half of the fitted maximal effect.
SMILES,Pol III holo inh,Hsp90 Hop PPI,Tau filament bind,TSHR ag,HEK293 cAMP ctrl
O=C(c1cnccn1)N1CCC2(CC1)CCN(C(c1ccccc1)c1ccccc1)CC2,-9%,-6%,-5%,0%,-8%
CCS(=O)(=O)Nc1c(C(=O)OC)[nH]c2ccccc12,-10%,-1%,-6%,2%,-1%
c1ccc(C[n+]2cccc(-c3cc4ccccc4[nH]3)c2)cc1,-8%[11.4 µM],-2%[11 µM],0.32µM*,4%[11.4 µM],-2%[11.4 µM]
O=C(CCN1CCCCCC1)Nc1cccc(Cl)c1,3%,-2%,-21%,7%,16%
COc1ccc(CNc2ncncc2-c2ccccc2CN(C)C)c(OC)c1,-1%,-1%,6%,12%,13%
Cc1cc(C)cc(OCC(=O)Nc2ccc(N3CCCC3)cc2)c1,.,.,.,-5%,-13%
O=C(Nc1ccc2c(c1)nc1n2CCN(C2CCCCC2)C1)c1ccco1,-8%,-8%,25µM*,-9%,0%
N=C(N)c1ccc(-c2ccc(-c3ccc(C(=N)N)cc3)o2)cc1,-18%[11.4 µM],0%[11 µM],129%[11.4 µM],3%[11.4 µM],-1%[11.4 µM]
CCOC(=O)c1sc(NCc2ccco2)c(-c2nc3ccccc3s2)c1N,-5%,-13%,10%,-13%,-18%
COc1ccc2[nH]cc(CCNc3cc(-c4ccccc4OC)ncn3)c2c1,-9%,-26%,-15%,1%,7%
Cc1noc(C)c1COC(=O)CCCc1c[nH]c2ccccc12,-2%,-1%,-22%,?,?
COc1ccc(Oc2ncc3nc(-c4cccc(C#N)c4)c(=O)n(CCC#N)c3n2)cc1,-8%,-7%,-1%,?,?
CCCCCCCCCCCCCCCCOC[C@@H](COCC(F)(F)F)OP(=O)(O)OCO,-7%,-3%,2%,20µM*,21%
CC(C)COC(=O)c1cc(-c2ccc(/C=N/n3cnnc3)o2)ccc1Cl,-6%,-5%,25µM*,3%,1%
CC[C@H](C)N(C)C(=O)c1cc2ccccc2c(-c2ccccc2Cl)n1,-4%,-2%,?,25µM*,?
CC1Cn2c(nnc2-c2ccc(F)cc2)S1 (stereo not drawn),4%,-3%,-1%,?,4µM*
CCn1nnc(NC(=O)c2cc3ccccc3o2)n1,-2%,-3%,0%,4%,1%
COc1ccc(N2CCC(CNC(=O)Nc3ccc(OC)cc3OC)C2)cc1 (stereo not drawn),5%,?,20µM*,-11%,-20%
COc1ccccc1-c1nnc(Nc2nc3c(OC)cccc3s2)o1,4%,1%,59%,9%,11%
CCOc1ccc(C(=O)Nc2ccc(N3CCN(C)CC3)cc2)cc1Br,-4%,-7%,10µM*,-28%,-14%
O=C(CN1CCN(S(=O)(=O)c2ccc(Br)cc2)CC1)Nc1ccc(F)cc1F,-1%,-2%,-3%,?,?
Cc1ccc(-n2c(SCC(=O)Nc3ccc4c(c3)OCCO4)nnc2-c2ccco2)cc1,0%,-7%,165%,25µM*,23%
Cc1cccc(CNc2cc(-c3c(C)noc3C)ncn2)c1,-4%,5%,-3%,6%,23%
CC(=O)C1=C(O)C=C(c2ccco2)CC1c1ccco1 (stereo not drawn),-2%,-14%,20µM*,?,16µM*
O=C(Nc1ccccc1)N1CCCC2(CCN(C(=O)c3cc(C(F)(F)F)cc(C(F)(F)F)c3)CC2)C1,-10%,-1%,-10%,25µM*,30%
SMILES,Pol III holo inh,Hsp90 Hop PPI,Tau filament bind,TSHR ag,HEK293 cAMP ctrl
CC(C)(CNC(=O)c1cccs1)CNC(=O)c1cccs1,2%,0%,0%,?,32µM*
COc1ccccc1CNc1cc(-c2ccccc2Cl)ncn1,4%,-3%,5%,?,16µM*
Cc1cc(C(=O)CSc2nncs2)c(C)n1-c1c(C)n(C)n(-c2ccccc2)c1=O,-6%,-2%,-2%,6%,5%
Cc1ccc(OCc2nc(C#N)c(N3CCN(Cc4ccccc4)CC3)o2)cc1,-6%,?,14%,?,2µM*
N#Cc1nc(COc2ccccc2)oc1N1CCN(Cc2ccccc2)CC1,1%,?,-6%,?,13µM*
Brc1ccc(-c2nn3c(-c4ccco4)nnc3s2)o1,25µM*,-9%,-8%,3%,6%
